# The campaign covered roughly 1,300 compounds. About 240 (18%) were called active. About 8% were inconclusive and are not listed. No rule for the calls is given here. The list is a sample of the results. Entries that show only a call come without a potency. Potency and affinity values are given separately.
# Test: toxicity to human hepatoma HepG2 cells – cell-based, cherry-picked samples, cytotoxicity control, dose response (AID 1159577)
# Conditions: HepG2 cytotoxicity counterscreen, plate reader; series mostly up to 19.5 µM
row,Structure (SMILES),outcome
1,C[C@@H]1CN([C@H](C)CO)C(=O)c2cccc(NC(=O)CCCCCC(=O)Nc3ccccc3N)c2O[C@@H]1CN(C)S(=O)(=O)c1ccccc1,inactive
2,Cc1ccccc1S(=O)(=O)N1[C@H](C#N)[C@@H](c2ccc(C#CC3CC3)cc2)[C@@H]1CO,inactive
3,C[C@H](CO)N1C[C@H](C)[C@@H](CN(C)C(=O)c2ccc(F)cc2)Oc2ncc(/C=C/c3ccccc3)cc2C1=O,inactive
4,C[C@@H]1CN([C@@H](C)CO)S(=O)(=O)c2ccc(C#CC3(O)CCCC3)cc2O[C@H]1CN(C)C(=O)c1ccccc1,inactive
5,CN1c2ccc(-c3cccc(F)c3)cc2[C@@H]2[C@@H](CCN2C(=O)C2CC2)[C@@H]1CO,inactive
6,N#C[C@H]1[C@@H](c2ccccc2-c2ccccc2F)[C@@H](CO)N1C(=O)C1CCOCC1,inactive
7,CO[C@@H]1CN(C)C(=O)c2ccc(NC(=O)Nc3ccc(C(F)(F)F)cc3)cc2OC[C@H](C)NC[C@H]1C,inactive
8,CO[C@H]1CN(C)C(=O)c2ccc(NC(=O)Nc3ccc(C(F)(F)F)cc3)cc2OC[C@H](C)NC[C@H]1C,inactive
9,CO[C@@H]1CN(C)C(=O)c2ccc(NC(=O)Nc3ccc(C(F)(F)F)cc3)cc2OC[C@@H](C)NC[C@@H]1C,inactive
10,CO[C@H]1CN(C)C(=O)c2ccc(NC(=O)Nc3ccc(C(F)(F)F)cc3)cc2OC[C@@H](C)NC[C@@H]1C,inactive
11,Cc1ccc(-c2ccccc2[C@H]2[C@@H](C#N)N(C(=O)NC3CCCC3)[C@H]2CO)cc1,inactive
12,COc1ccc(S(=O)(=O)N(C)C[C@@H]2Oc3cc(-c4ccccc4OC)ccc3S(=O)(=O)N([C@H](C)CO)C[C@H]2C)cc1,inactive
13,CCCC(=O)Nc1ccc2c(c1)OC[C@H](C)N(Cc1ccc(-c3ccccn3)cc1)C[C@H](C)[C@H](OC)CN(C)C2=O,inactive
14,CO[C@@H]1CN(C)C(=O)c2ccc(NC(=O)C3CC3)cc2OC[C@@H](C)N(Cc2cccc(F)c2)C[C@H]1C,inactive
15,CCC(=O)Nc1ccc2c(c1)C(=O)N(C)C[C@H](OC)[C@H](C)CN(Cc1cccc(F)c1)[C@@H](C)CO2,inactive
16,COc1ccc(CN(C)C[C@@H]2OCc3cn(nn3)CCCC(=O)N([C@H](C)CO)C[C@H]2C)cc1,inactive
17,COc1ccccc1CN1C[C@@H](C)[C@H](OC)CN(C)C(=O)c2cc(NC(=O)Nc3ccccc3OC)ccc2OC[C@H]1C,inactive
18,C[C@@H]1CN([C@H](C)CO)S(=O)(=O)c2ccc(C#Cc3ccccc3F)cc2O[C@H]1CN(C)C(=O)c1ccc2c(c1)OCO2,inactive
19,COc1cccc(C(=O)Nc2ccc3c(c2)C(=O)N(C)C[C@@H](OC)[C@H](C)CN(CCc2ccccc2)[C@H](C)CO3)c1,inactive
20,C/C=C/c1ccc2c(c1)[C@H]1[C@H](CCN1C(=O)c1ccc(F)cc1)[C@H](CO)N2,inactive
21,O=C(Nc1ccccc1F)N1C[C@@H]2[C@H](c3ccccc31)[C@H](CO)N2C(=O)C1CCOCC1,inactive
22,COc1ccc2c3c([nH]c2c1)[C@@H](CO)N(Cc1cc(F)ccc1F)CC31CN(C(=O)C2CCC2)C1,inactive

row,Structure (SMILES),outcome
1,CN(C)C(=O)c1ccc(-c2cccc(-c3nc(C(=O)NC4CCCC4)cc4c3[C@H](CCO)N([S@@](=O)C(C)(C)C)C4)c2)cc1,inactive
2,CO[C@@H]1CN(C)C(=O)c2ccc(NC(=O)Nc3cccc(F)c3)cc2OC[C@H](C)NC[C@H]1C,inactive
3,CO[C@H]1CN(C)C(=O)c2ccc(NC(=O)c3cccc(Oc4ccccc4)c3)cc2OC[C@@H](C)NC[C@H]1C,inactive
4,COc1ccc(-c2ccc3c(c2)[C@H]2[C@H](CCN2Cc2ccncc2)[C@@H](CO)N3)cc1,inactive
5,CN1C(=O)c2cc(NC(=O)c3cccc(F)c3)ccc2OC[C@H]2O[C@H](CC(=O)NCC3CCCCC3)CC[C@H]21,inactive
6,CC(C)NC(=O)Nc1ccc2c(c1)C(=O)N(C)[C@H]1CC[C@H](CC(=O)Nc3ccccc3)O[C@H]1CO2,inactive
7,CC(C)(C)[S@@](=O)N1Cc2cc(C(=O)N[C@@H]3CCN(Cc4ccccc4)C3)nc(-c3cccc(-c4ccncc4)c3)c2[C@H]1CCO,inactive
8,COc1cccc(-c2ccc3c(c2)[C@@H]2[C@@H](CCN2S(=O)(=O)c2cn(C)cn2)[C@@H](CO)N3)c1,inactive
9,N#Cc1ccc(-c2ccc3c(c2)[C@H]2[C@H](CCN2C(=O)C2CCCC2)[C@H](CO)N3)cc1,inactive
10,O=C(C[C@H]1CC[C@@H]2[C@H](COC[C@H](O)CN2Cc2cc(F)ccc2F)O1)N[C@@H]1CCN(Cc2ccccc2)C1,inactive
11,COc1ccc2c3c([nH]c2c1)[C@H](CO)N(Cc1ccc(F)cc1)CC31CCN(Cc2ccccn2)CC1,inactive
12,COc1cccc(CN2CC3(CCN(Cc4ccccn4)CC3)c3c([nH]c4cc(OC)ccc34)[C@@H]2CO)c1,inactive
13,COc1ccc2c3c([nH]c2c1)[C@@H](CO)N(Cc1nccs1)CC31CCN(Cc2nccs2)CC1,inactive
14,COc1ccc2c3c([nH]c2c1)[C@H](CO)N(Cc1ccccc1)CC31CCN(CC2CC2)CC1,inactive
15,COc1ccc2c3c([nH]c2c1)[C@@H](CO)N(Cc1ccc(Cl)cc1)CC31CCN(Cc2nccs2)CC1,inactive
16,COc1ccc2c3c([nH]c2c1)[C@H](CO)N(Cc1ccncc1)CC31CN(Cc2ccc(-c3ccccn3)cc2)C1,inactive
17,C[C@@H]1CN([C@H](C)CO)C(=O)c2cc(NC(=O)CCC(F)(F)F)ccc2O[C@H]1CN(C)C(=O)NC1CCCCC1,inactive
18,O=C(C1CCCC1)N1CC[C@@H]2[C@H](CO)Nc3ccc(Br)cc3[C@@H]21,inactive
19,COc1ccc2c3c([nH]c2c1)[C@H](CO)N(Cc1ccccc1Cl)CC31CN(C(C)=O)C1,inactive
20,CC(C)(C)[S@@](=O)N1Cc2cc(C(=O)NC3CCC3)nc(-c3cccc(Br)c3)c2[C@H]1CCO,inactive
21,C[C@@H]1CN([C@@H](C)CO)C(=O)c2cccc(NC(=O)Nc3cccc4ccccc34)c2O[C@H]1CN(C)C(=O)NC1CCCCC1,inactive
22,COc1ccc2c3c([nH]c2c1)[C@H](CO)N(Cc1ccccc1F)CC31CN(C(=O)C2CCC2)C1,inactive

# Reference: PubChem BioAssay AID1159577 (Broad Institute, 2015)
